# Screen size: about 52,000 compounds; about 4,300 (8.3%) were called active. Only a selection was taken, and actives are over-represented in it overall. A number with no mark means an inactive call. Rule as the data show it: active = survival mostly below about 52% (no sharp cut-off); inactive = mostly above about 56%.
# Tested on: DeltatarO mutant
# Test: S. aureus survival, RN4220 and DeltatarO strains – OD600, teichoic acid synthesis inhibitors, primary screen (AID 463173)
# Conditions: S. aureus RN4220 wild type/DeltatarO growth, OD600, 18 h, hits give low values, screened at 18.75 µg/mL (by protocol)
row,Compound,survival
1,COCCNc1oc(-c2ccccc2)nc1S(=O)(=O)c1ccc(Br)cc1,79%
2,Cc1ccc(-n2nc3c(=O)n(CCCC(=O)NCc4ccccc4C)nc(C)c3c2C)cc1,120%
3,COc1ccc(CNC(=O)CSc2ncc(S(=O)(=O)c3ccc(C)c(Cl)c3)c(=O)[nH]2)cc1,80%
4,Cc1ccc(NC(=O)C2CCN(C(=O)c3sc4nc[nH]c(=O)c4c3C)CC2)cc1F,89%
5,CN(C)c1ccc(CNC(=O)c2cnc3sc(N4CCOCC4)nn3c2=O)cc1,85%
6,CCc1ccccc1N1CC(c2nc3ccccc3n2CCCCOc2ccccc2OC)CC1=O (configuration not stated),80%
7,O=C(Nc1sc2c(c1C(=O)Nc1cccc(Cl)c1)CCCC2)c1cccs1,159%
8,Cc1cc(C)c(-c2n[nH]c3c2C(c2ccccc2F)N(Cc2ccco2)C3=O)c(O)c1 (configuration not stated),2% (active)
9,Cc1ccc(-c2nc3ncccn3c2Nc2ccc3c(c2)OCCO3)cc1,79%
10,CC(NC(=O)CSc1n[nH]c(-c2ccccc2Cl)n1)c1nc2ccccc2[nH]1 (configuration not stated),72%
11,Cc1ccc(C)c(-n2nnc(C(=O)Nc3ccc(Br)cc3)c2C)c1,18% (active)
12,CCOc1ccc(CN(C(=O)c2cc(=O)c3cc(C)cc(C)c3o2)C2CCS(=O)(=O)C2)cc1 (configuration not stated),56%
13,CCOc1ccccc1N(CC(=O)N1CCc2ccccc2C1)S(=O)(=O)c1ccccc1,37% (active)
14,CCCSc1nc(-c2ccc(OC)cc2)cc(-c2ccccc2OC)c1C#N,64%
15,O=C(c1noc2c1CCCCC2)N1CCN(c2ccc(Cl)cc2)CC1,98%
16,Cc1ccc(CNC(=O)CSc2n[nH]c(-c3ccc(F)cc3)n2)cc1,122%
17,COc1ccccc1N1CCN(c2nc3c(S(=O)(=O)c4ccc(C)c(C)c4)nnn3c3ccc(Cl)cc23)CC1,81%
18,COc1cc(OC)cc(C(=O)Nc2ccccc2-c2nc3ccccc3s2)c1,17% (active)
19,CC(C)C(=O)Nc1c(C(=O)N2CCN(c3ccccc3F)CC2)oc2ccccc12,58%

row,Compound,survival
1,N#Cc1c[nH]n2c(=O)cc(Cc3ccccc3)nc12,68%
2,COC(=O)c1ccc2c(=O)n(CCCCCC(=O)NCc3ccc(OC)cc3)c(=O)[nH]c2c1,71%
3,COc1ccc(-c2cc(C(F)(F)F)n3nc(C(=O)Nc4cc(C(F)(F)F)ccc4Cl)cc3n2)cc1OC,152%
4,CCC1CN(C(=O)N2CCC(C(=O)NCc3ccc(OC)cc3OC)CC2)c2cc(C)ccc2O1 (configuration not stated),79%
5,COc1ccc(OC)c(CNc2ncnc3onc(C)c23)c1,129%
6,COc1ccc(-n2nc3ccc(NC(=O)c4ccc(-c5cc(Cl)ccc5Cl)o4)cc3n2)cc1,40% (active)
7,Cc1ccc2c(c1)nnn2C1CCN(CC(=O)N(c2ccccc2)c2ccccc2)CC1,98%
8,COc1ccc(CNC(=O)C(C)n2nc(C)c3sc4ccccc4c3c2=O)cc1OC (configuration not stated),67%
9,O=C(NCc1ccc2c(c1)CCN2C(=O)c1ccc(Cl)cc1)c1ccco1,80%
10,CCOc1ccc(-c2cccc(NS(=O)(=O)c3ccccc3C(F)(F)F)c2)nn1,91%
11,O=S(=O)(c1ccc(Cl)cc1)c1nnn2c1nc(NC1CCCCC1)c1sccc12,41%
12,CCc1ccc(CNc2ccc3c(c2)ncn3C(C)(C)C)cc1,-16% (active)
13,O=C1CN(C(=O)COc2ccc(Cl)cc2)C(c2ccc(F)cc2)c2cc(Cl)ccc2N1 (configuration not stated),45%
14,CC1CCN(C(=O)Cn2cc(SCC(=O)Nc3ccccc3)c3ccccc32)CC1,67%
15,CSc1ccc(CNC(=O)CCn2c(=O)c3cccn3c3ccc(F)cc32)cc1,59%
16,Cc1ccc(CNC(=O)c2cc3sc(Cl)cc3n2C)cc1,80%
17,O=C(CSc1nccn1Cc1ccccc1)NC1CCCC1,69%
18,CC(NC(=O)C(=O)Nc1c2c(nn1-c1ccc(F)cc1)CSC2)c1ccccc1 (configuration not stated),-2% (active)
19,COc1ccc(-c2cc(C(F)(F)F)nc(SCC(=O)NCCc3ccccc3)n2)cc1OC,58%

row,Compound,survival
1,O=C(/C=C\c1ccc2c(c1)OCO2)NC1CC(=O)N(c2cccc(F)c2)C1 (configuration not stated),67%
2,Cc1cc(C)n(-c2nc(C)c(C)c(=O)n2CC(=O)Nc2ccc([N+](=O)[O-])cc2)n1,77%
3,Cc1ccccc1CN1C(=O)C2(c3ccccc31)N(c1ccccc1)C(=O)CS2(=O)=O (configuration not stated),124%
4,O=S(=O)(NCCc1nnc2ccc(SCc3ccccc3Cl)nn12)c1ccccc1,68% (active)
5,O=C(Nc1ccccc1C(=O)OCc1cc(=O)n2ccsc2n1)c1ccc(Cl)cc1,76%
6,COc1ccc(C(=O)Nc2ccc(-c3cc4ccccc4oc3=O)c(C)c2)cc1OC,69%
7,Cc1ccc(-c2cc(C(=O)Oc3ccccc3Cl)no2)cc1C,-1% (active)
8,CCOC(=O)c1c(NC(=O)COc2ccccc2Br)sc2c1CCCCC2,40% (active)
9,COc1cccc(Cn2nnc(C(=O)Nc3cc(C)ccc3C)c2N)c1,100%
10,COc1ccc(CNC(=O)CSc2ncc3c(n2)-c2ccc(Cl)cc2N(Cc2ccccc2)S3(=O)=O)cc1,49%
11,CCC1CCCCN1C(=O)CSc1nc(-c2ccc(OC)c(OC)c2)cc(C(F)(F)F)n1 (configuration not stated),-3% (active)
12,O=C1c2ccccc2-c2nc3ncnn3c(-c3ccc4c(c3)OCO4)c21,49% (active)
13,Cc1cccc(OCCCSc2nc(-c3ccc(C(C)(C)C)cc3)nc3cc(=O)[nH]n23)c1C,102%
14,CCOC(=O)Cc1nnc2c(Nc3cc(C)ccc3C)nc3nonc3n12,101%
15,COc1cccc(CNC(=O)COc2cc(=O)n(C)c3ccccc23)c1,72%
16,CCNC(=O)c1cnc2sc(N3CCCCCC3)nn2c1=O,81%
17,Cc1c(N)c(C)c(N)c(C)c1N,96%
18,CCOc1ccccc1N(C)C(=O)c1cc2c(s1)-c1ccccc1OC2,-2% (active)
19,CCOc1ccc(NC(=O)Cn2c(=O)n(Cc3ccco3)c(=O)c3ccc(C(=O)NC4CCCC4)cc32)cc1,97%

# — PubChem BioAssay AID463173 (ICCB-Longwood Screening Facility, Harvard Medical School, 2010)
